Source: PubChem BioAssay (Tox21)
Unmarked numbers belong to inactive results. Where a call stands in place of a potency, no number is given. Active and inactive are the calls of the source. Calls follow the shape of the dose curve; as a rule, active = well fitted curve in the direction sought with a large enough effect in the repeat runs; inconclusive = weak or mixed curves; inactive = flat fitted curve, though single readings scatter.

test: qHTS assay to test for compound auto fluorescence at 590 nm (red) in HEK293 cell free culture (AID 720683); conditions: cell-free medium autofluorescence, Ex540/Em590 red; series mostly up to 91.3 µM
From the text: U.S. Tox21 Program National Center for Advancing Translational Sciences [NCATS] NIH Chemical Genomics Center [NCGC] U.S. Environmental Protection Agency [EPA] National Institutes of Environmental Health Sciences [NIEHS] National Toxicology Program [NTP] U.S. Food and Drug Administration [FDA] Tox21 Assay Overview: Compound auto fluorescence often interferes with screening of the compound library against various biological targets and signaling pathways. Some of these compounds may have fluorophoric properties. Such properties may interfere with the assay outputs resulting in false positives and/or negatives. To decrease such complications and ensure the compound activities are relevant in terms of biological response, the Tox21 10K compound library was screened for auto fluorescence. From the fluorophores used as reporter signals in our screening assays, the auto fluorescence equivalencies of compounds against three fluorophores have been evaluated: Triamterene, Fluorescein and Rose Bengal sodium for blue, green and red fluorescence, respectively. The fluorescence intensities were measured using Excitation/Emission wavelengths at 405/460nm, 485/535nm and 540/590nm for blue, green and red labels, respectively. This assay includes the red fluorescence data.
Tox21 Assay Protocol Summary: 5 uL of culture medium (DMEM containing 10% FBS) per well was dispensed into black wall/clear bottom 1536-well plates using a Multidrop Combi Dispenser (ThermoFisher Scientific, Waltham, MA). After 23 nL compound or DMSO vehicle was transferred into assay plate by a pintool work station (Kalypsys, San Diego, CA), fluorescence intensities in the assay plates were measured by an Envision (PerkinElmer, Shelton, CT) plate reader using three labels for measuring blue, green and red fluorescence at […] 460, 535 and 590nm respectively.

SMILES | Potency | fluorescence, % of fluorescent control
CC(C)(C)c1ccc(C(=O)CCCN2CCC(OC(c3ccccc3)c3ccccc3)CC2)cc1 | inactive | –
C=C(C)C(=O)OCC[N+](C)(C)C | inactive | –
CN1CCC(Nc2ncc3ncnc(Nc4ccc(F)c(Cl)c4)c3n2)CC1 | inactive | –
COc1cccc(N)c1 | inactive | –
Oc1ccc2c(c1)-c1ccccc1C2 | inactive | –
CCCCCCCCCOC(=O)c1ccc(O)cc1 | inactive | –
C[C@@H]1C[C@H]2[C@@H]3CCC4=CC(=O)C=C[C@]4(C)[C@@]3(Cl)[C@@H](O)C[C@]2(C)[C@@]1(OC(=O)c1ccco1)C(=O)CCl | – | 0.0049% [at 18.6 µM]
N=C1C=CC(=C(c2ccc(N)cc2)c2ccc(N)cc2)C=C1 | inactive | –
CCCCN(CCCC)c1ccc(C(=O)c2ccccc2C(=O)O)c(O)c1 | inactive | –
CCc1cc(Cc2cc(CC)c(N)c(CC)c2)cc(CC)c1N | inactive | –
C[C@H]1[C@H]2CC[C@H]3[C@@H]4CC=C5C[C@@H](N(C)C)CC[C@]5(C)[C@H]4CC[C@]23CN1C | inactive | –
N#CSc1ccc(N)c([N+](=O)[O-])c1 | inactive | –
CCCCN1C(=O)[C@@H]([C@H](O)C2CCCCC2)NC(=O)C12CCN(Cc1ccc(Oc3ccc(C(=O)O)cc3)cc1)CC2 | inactive | –
CO[Si](CCCNc1ccccc1)(OC)OC | inactive | –
Oc1ccc(N=Nc2ccccc2)cc1 | inactive | –
CCOC(=O)c1nc(C(Cl)(Cl)Cl)n(-c2ccc(Cl)cc2Cl)n1 | inactive | –
OC1(c2ccc(Cl)c(C(F)(F)F)c2)CCN(CCCC(c2ccc(F)cc2)c2ccc(F)cc2)CC1 | inactive | –
CCC1OCC(COc2ccc(Oc3ccccc3)cc2)O1 (stereo not given) | inactive | –
N=C1N=C(N)c2cc3ccccc3cc21 | inactive | –
Cc1onc(-c2ccccc2Cl)c1C(=O)N[C@@H]1C(=O)N2[C@@H]1SC(C)(C)[C@@H]2C(=O)O | – | 0.401% [at 18.6 µM]

SMILES | Potency | fluorescence, % of fluorescent control
C[n+]1cc2c3c(ccc2c2ccc4cc5c(cc4c21)OCO5)OCO3 | inactive | –
O=c1cccccc1O | inactive | –
Cc1cc(O)c2ccccc2c1O | inactive | –
CN(C)c1ccc(C2(c3ccc(N(C)C)cc3)OC(=O)c3cc(N(C)C)ccc32)cc1 | inactive | –
O=C(Nc1cccc(C(F)(F)F)c1)c1cc(Br)cc(Br)c1O | inactive | –
Cc1ccc(-n2nc(C(C)(C)C)cc2NC(=O)Nc2ccc(OCCN3CCOCC3)c3ccccc23)cc1 | inactive | –
CC1(C)CCC(C)(C)c2cc(C(=O)Nc3ccc(C(=O)O)cc3)ccc21 | inactive | –
O=Cc1cc(O)ccc1Br | inactive | –
Cc1cc(C2CCCCC2)n(O)c(=O)c1 | – | 0.0163% [at 18.6 µM]
CCCCCCCCCCC=O | inactive | –
CS(=O)(=O)CCNCc1ccc(-c2ccc3ncnc(Nc4ccc(OCc5cccc(F)c5)c(Cl)c4)c3c2)o1 | inactive | –
CC1=C(/C=C/C(C)=C/C=C/C(C)=C/C=O)C(C)(C)CCC1 | inactive | –
NNc1nc(-c2ccc([N+](=O)[O-])cc2)cs1 | inactive | –
CCCCCCCC[N+](CCCCCCCC)(CCCCCCCC)CCCCCCCC | inactive | –
O=C(NOCC1CC1)c1ccc(F)c(F)c1Nc1ccc(I)cc1Cl | inactive | –
Fc1ccc(C(c2ccc(F)cc2)N2CCN(C/C=C/c3ccccc3)CC2)cc1 | inactive | –
CCCCC(CC)CN=C(N)NC(N)=NCCCCCCN=C(N)NC(N)=NCC(CC)CCCC (stereo not given) | inactive | –
O=C(O)c1cc(O)c2c(c1)C(=O)c1cccc(O)c1C2=O | inactive | –
ON=C1CCCC1 | inactive | –
Cc1cc(N)c(S(=O)(=O)O)cc1Cl | inactive | –
